From the supplement of paper PMC10849652
Of roughly 8,800 targets only a part is listed; those with a hit were picked by preference. About 0.5% of all pairs of compound and target were hits. A number with no mark means an inactive call.

Key:
Assay in all cases: log2 fold change, soluble protein after heating vs DMSO (PISA); higher = thermal stabilisation; K562 lysate, 10 uM; active = over 0.2 and 3.5 SD of the protein, either way, in both replicates (recomputed)
vemurafenib = compound: CCCS(=O)(=O)Nc1ccc(F)c(C(=O)c2c[nH]c3ncc(-c4ccc(Cl)cc4)cc23)c1F [vemurafenib]
Outline: (§1)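 Log-two fold change in thermal stability relative to solvent controls is reported from duplicates. For each sample, crude K562 extract from dounce-homogenised pellets in PBS pH 7.4 with 1 mM MgCl2, at 1 mg/mL protein, was treated with 10 μM compound for 30 min. Aliquots heated for 3 min across 48°C-58°C were pooled, brought to 0.5% NP-40 at 4°C and cleared at 21,000xg for 90 min. The supernatant was quantified by TMTpro 16plex LC-MS/MS with channel sums equalised.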

[1] = compound: CCCS(=O)(=O)Nc1ccc(F)c(C(=O)c2c[nH]c3ncc(Cl)cc23)c1F
Outline: as §1

barasertib = compound: CCN(CCCOc1ccc2c(Nc3cc(CC(=O)Nc4cccc(F)c4)[nH]n3)ncnc2c1)CCOP(=O)(O)O [barasertib]
Outline: as §1

[2] = compound: CC[C@@H]1C(=O)N(C)c2cnc(Nc3ccc(C(=O)NC4CCN(C)CC4)cc3OC)nc2N1C1CCCC1
Outline: as §1

volasertib = compound: CC[C@@H]1C(=O)N(C)c2cnc(Nc3ccc(C(=O)N[C@H]4CC[C@H](N5CCN(CC6CC6)CC5)CC4)cc3OC)nc2N1C(C)C [volasertib]
Outline: as §1

[3] = compound: CCn1c(C(=O)N(C2CC2)C2CC2)cc2c3c(ncn3C)c(Nc3cc(C)n(C)n3)nc21
Outline: as §1

[4] = compound: CCn1cc(-c2ccnc3[nH]c(-c4cccc(CN(C)C)c4)cc23)c(-c2ccc(NC(=O)N(C)C)cc2)n1
Outline: as §1

[5] = compound: CN1CCC(CNc2ccc3ncc(-c4cccc(OC(F)(F)F)c4)n3n2)CC1
Outline: as §1

saracatinib = compound: CN1CCN(CCOc2cc(OC3CCOCC3)c3c(Nc4c(Cl)ccc5c4OCO5)ncnc3c2)CC1 [saracatinib]
Outline: as §1

sotrastaurin = compound: CN1CCN(c2nc(C3=C(c4c[nH]c5ccccc45)C(=O)NC3=O)c3ccccc3n2)CC1 [sotrastaurin]
Outline: as §1

alvocidib = compound: CN1CC[C@H](c2c(O)cc(O)c3c(=O)cc(-c4ccccc4Cl)oc23)[C@H](O)C1 [alvocidib]
Outline: as §1

Tubastatin A = compound: CN1CCc2c(c3ccccc3n2Cc2ccc(C(=O)NO)cc2)C1 [Tubastatin A]
Outline: as §1

[6] = compound: CNC(=O)C1=CC=CC=C1NC2=NC(=NC=C2Cl)NC3=C(C=C(C=C3)N4CCOCC4)OC
Outline: as §1

defactinib = compound: CNC(=O)c1ccc(Nc2ncc(C(F)(F)F)c(NCc3nccnc3N(C)S(C)(=O)=O)n2)cc1 [defactinib]
Outline: as §1

[7] = compound: CNc1nc(-c2ccc3c(N)n[nH]c3c2)cc(N2C[C@@H](C(=O)NC3CCCCC3)CC[C@H]2C)n1
Outline: as §1

encorafenib = compound: COC(=O)N[C@@H](C)CNc1nccc(-c2cn(C(C)C)nc2-c2cc(Cl)cc(NS(C)(=O)=O)c2F)n1 [encorafenib]
Outline: as §1

[8] = compound: COC(=O)[C@H](CCSC)NC(=O)C1=C(C=C(C=C1)NC[C@H](CS)N)C2=CC=CC=C2
Outline: as §1

alisertib = compound: COc1cc(Nc2ncc3c(n2)-c2ccc(Cl)cc2C(c2c(F)cccc2OC)=NC3)ccc1C(=O)O [alisertib]
Outline: as §1

[9] = compound: COc1cc2nc(-c3cc(F)ccc3O)nc(N[C@@H]3CNC[C@H]3C(C)(C)O)c2cc1OC
Outline: as §1

gefitinib = compound: COc1cc2ncnc(Nc3ccc(F)c(Cl)c3)c2cc1OCCCN1CCOCC1 [gefitinib]
Outline: as §1

Chain of UniProt P78356 (P78356 whole entry, looked up): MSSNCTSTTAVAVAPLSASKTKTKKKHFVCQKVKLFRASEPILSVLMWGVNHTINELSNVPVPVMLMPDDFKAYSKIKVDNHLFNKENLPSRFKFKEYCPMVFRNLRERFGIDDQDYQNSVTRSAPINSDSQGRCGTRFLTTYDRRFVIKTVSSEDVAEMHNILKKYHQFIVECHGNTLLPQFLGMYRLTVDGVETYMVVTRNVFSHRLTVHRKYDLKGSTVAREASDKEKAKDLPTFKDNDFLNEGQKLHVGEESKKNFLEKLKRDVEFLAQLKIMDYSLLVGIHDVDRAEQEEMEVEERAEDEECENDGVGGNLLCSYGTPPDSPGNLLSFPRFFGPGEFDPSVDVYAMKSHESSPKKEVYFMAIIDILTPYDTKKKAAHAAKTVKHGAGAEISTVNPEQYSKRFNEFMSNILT
Chain of UniProt Q9Y446 (Q9Y446 whole entry, looked up): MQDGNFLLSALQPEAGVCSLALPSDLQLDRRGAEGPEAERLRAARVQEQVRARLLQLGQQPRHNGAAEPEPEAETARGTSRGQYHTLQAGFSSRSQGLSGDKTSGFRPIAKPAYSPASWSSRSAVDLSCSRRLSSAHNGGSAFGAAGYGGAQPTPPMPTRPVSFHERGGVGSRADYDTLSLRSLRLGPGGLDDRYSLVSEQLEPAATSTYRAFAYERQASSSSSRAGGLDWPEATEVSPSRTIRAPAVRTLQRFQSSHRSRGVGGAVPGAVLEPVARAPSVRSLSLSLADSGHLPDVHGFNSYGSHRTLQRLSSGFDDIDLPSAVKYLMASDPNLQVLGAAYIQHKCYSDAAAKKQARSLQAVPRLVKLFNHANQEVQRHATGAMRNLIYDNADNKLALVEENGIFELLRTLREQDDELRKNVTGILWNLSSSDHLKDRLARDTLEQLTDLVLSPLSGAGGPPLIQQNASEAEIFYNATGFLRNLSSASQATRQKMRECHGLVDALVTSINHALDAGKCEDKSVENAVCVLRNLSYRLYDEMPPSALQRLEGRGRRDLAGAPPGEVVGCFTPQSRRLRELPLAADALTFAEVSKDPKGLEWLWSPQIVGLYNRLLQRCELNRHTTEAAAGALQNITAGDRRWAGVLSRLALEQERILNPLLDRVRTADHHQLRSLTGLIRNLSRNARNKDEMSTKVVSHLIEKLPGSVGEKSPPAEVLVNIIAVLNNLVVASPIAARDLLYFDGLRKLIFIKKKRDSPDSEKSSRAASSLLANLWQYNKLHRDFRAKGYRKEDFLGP
Chain of UniProt O00459 (O00459 whole entry, looked up): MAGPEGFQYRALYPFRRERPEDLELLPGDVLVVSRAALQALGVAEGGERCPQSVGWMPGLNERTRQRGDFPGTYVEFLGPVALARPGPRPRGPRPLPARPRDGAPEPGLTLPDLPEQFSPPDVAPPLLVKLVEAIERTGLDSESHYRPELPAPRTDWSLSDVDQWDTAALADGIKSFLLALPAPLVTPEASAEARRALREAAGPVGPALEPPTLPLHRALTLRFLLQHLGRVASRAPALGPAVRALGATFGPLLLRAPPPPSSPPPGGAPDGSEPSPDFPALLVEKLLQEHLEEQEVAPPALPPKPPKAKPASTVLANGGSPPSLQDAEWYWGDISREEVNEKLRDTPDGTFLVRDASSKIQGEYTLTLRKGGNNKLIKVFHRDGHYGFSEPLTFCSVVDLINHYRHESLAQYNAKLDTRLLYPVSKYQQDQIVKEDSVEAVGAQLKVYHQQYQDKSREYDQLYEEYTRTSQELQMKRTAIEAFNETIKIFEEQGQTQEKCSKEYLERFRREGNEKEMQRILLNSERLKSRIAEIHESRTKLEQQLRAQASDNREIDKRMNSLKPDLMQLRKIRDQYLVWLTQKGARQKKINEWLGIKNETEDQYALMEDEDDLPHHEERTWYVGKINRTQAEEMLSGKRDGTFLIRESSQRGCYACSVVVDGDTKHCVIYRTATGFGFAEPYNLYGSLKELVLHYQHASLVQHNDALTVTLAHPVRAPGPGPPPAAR
Chain of UniProt P06454 (P06454 whole entry, looked up): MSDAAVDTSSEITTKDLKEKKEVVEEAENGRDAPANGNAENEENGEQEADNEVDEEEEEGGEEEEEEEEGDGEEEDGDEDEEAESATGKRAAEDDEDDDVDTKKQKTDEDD
Chain of UniProt Q9HBH1 (Q9HBH1 whole entry, looked up): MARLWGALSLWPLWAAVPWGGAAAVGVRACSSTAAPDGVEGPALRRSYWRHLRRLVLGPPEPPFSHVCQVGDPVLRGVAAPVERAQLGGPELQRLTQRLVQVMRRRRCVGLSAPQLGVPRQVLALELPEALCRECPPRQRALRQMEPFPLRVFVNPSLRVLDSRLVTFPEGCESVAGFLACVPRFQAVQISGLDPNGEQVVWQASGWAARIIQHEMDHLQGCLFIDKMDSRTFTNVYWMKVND
Chain of UniProt P14314 (P14314 whole entry, looked up): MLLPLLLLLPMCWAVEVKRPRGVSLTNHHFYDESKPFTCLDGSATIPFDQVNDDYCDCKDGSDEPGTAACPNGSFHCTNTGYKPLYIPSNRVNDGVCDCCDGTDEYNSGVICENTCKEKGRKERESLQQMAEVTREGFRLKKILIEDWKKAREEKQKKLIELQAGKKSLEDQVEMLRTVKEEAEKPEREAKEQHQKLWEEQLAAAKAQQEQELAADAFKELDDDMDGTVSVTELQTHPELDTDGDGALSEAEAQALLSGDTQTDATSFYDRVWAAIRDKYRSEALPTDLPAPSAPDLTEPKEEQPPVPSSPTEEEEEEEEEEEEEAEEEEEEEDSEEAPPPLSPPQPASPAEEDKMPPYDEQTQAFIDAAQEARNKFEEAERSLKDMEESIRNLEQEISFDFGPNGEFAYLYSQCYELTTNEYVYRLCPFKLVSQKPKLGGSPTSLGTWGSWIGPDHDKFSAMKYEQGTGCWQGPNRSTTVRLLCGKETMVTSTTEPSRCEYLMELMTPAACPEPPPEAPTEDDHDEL
Chain of UniProt O75569 (O75569 whole entry, looked up): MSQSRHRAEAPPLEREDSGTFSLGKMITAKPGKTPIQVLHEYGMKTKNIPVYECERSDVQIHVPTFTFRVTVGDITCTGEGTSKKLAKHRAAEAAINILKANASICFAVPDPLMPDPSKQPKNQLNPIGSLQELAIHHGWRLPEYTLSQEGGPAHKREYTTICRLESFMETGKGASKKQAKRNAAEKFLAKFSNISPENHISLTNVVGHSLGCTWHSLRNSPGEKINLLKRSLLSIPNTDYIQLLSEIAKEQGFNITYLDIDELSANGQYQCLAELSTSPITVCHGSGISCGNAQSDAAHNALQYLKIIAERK
Chain of UniProt O60825 (O60825 whole entry, looked up): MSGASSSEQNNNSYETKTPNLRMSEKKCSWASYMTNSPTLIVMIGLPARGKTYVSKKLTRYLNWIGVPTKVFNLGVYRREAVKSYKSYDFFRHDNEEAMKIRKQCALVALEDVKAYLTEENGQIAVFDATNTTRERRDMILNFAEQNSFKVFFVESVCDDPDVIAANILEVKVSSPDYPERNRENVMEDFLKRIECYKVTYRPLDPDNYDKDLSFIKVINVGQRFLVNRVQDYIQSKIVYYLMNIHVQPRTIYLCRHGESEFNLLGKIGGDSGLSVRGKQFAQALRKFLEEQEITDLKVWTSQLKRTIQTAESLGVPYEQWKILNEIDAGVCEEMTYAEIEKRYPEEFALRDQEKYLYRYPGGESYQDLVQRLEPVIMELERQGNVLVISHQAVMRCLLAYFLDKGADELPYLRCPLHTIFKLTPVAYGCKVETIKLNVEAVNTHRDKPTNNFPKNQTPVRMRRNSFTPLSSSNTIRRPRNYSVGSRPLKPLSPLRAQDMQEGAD
Chain of UniProt Q9HAU0 (Q9HAU0 whole entry, looked up): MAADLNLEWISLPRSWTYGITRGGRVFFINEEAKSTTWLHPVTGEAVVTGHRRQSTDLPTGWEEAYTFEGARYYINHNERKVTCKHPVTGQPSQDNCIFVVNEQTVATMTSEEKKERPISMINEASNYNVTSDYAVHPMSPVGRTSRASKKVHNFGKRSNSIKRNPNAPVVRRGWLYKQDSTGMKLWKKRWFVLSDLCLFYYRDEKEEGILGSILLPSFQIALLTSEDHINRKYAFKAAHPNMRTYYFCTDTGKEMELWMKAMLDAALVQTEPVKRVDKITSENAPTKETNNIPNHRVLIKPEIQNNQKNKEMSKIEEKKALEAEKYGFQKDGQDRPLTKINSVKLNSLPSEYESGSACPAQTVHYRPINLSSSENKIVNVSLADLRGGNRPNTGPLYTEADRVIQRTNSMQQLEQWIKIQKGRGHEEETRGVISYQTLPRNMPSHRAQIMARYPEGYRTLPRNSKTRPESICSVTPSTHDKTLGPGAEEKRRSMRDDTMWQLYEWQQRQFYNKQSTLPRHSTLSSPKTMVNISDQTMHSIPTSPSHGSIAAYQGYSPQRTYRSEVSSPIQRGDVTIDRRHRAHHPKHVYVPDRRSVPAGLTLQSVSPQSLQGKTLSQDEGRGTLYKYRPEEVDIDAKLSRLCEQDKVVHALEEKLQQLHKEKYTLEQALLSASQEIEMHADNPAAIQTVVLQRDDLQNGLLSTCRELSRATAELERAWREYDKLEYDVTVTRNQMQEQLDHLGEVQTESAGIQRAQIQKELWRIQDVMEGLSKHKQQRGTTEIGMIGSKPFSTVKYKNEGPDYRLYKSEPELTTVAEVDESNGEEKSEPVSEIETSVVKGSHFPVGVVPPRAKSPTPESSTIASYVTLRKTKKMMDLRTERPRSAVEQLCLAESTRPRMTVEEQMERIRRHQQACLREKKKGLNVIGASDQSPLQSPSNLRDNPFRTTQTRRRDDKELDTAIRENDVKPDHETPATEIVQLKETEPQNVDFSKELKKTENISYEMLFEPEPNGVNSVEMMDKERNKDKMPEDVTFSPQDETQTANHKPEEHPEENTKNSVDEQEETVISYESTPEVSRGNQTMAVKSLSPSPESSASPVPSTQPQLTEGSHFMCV

Target	log2 fold change (vemurafenib)	log2 fold change [1]	log2 fold change (barasertib)	log2 fold change [2]	log2 fold change (volasertib)	log2 fold change [3]	log2 fold change [4]	log2 fold change [5]	log2 fold change (saracatinib)	log2 fold change (sotrastaurin)	log2 fold change (alvocidib)	log2 fold change (Tubastatin A)	log2 fold change [6]	log2 fold change (defactinib)	log2 fold change [7]	log2 fold change (encorafenib)	log2 fold change [8]	log2 fold change (alisertib)	log2 fold change [9]	log2 fold change (gefitinib)
PDCD6IP (UniProt Q8WUM4)	-0.003	0.015	0.083	-0.061	0.006	0.013	-0.073	-0.035	-0.068	-0.139	0.05	0	-0.002	-0.021	-0.042	-0.1	0.143	-0.039	0.013	-0.001
PPP1R8 (UniProt Q12972)	0.049	-0.011	-0.032	0.08	-0.007	-0.031	-0.28 (active)	0.176	-0.038	0.015	-0.095	0.028	-0.025	-0.003	0.044	0.028	-0.049	0.022	-0.012	-0.05
PIK3R2 (UniProt O00459)	-0.032	0	-0.002	0.128	-0.003	0.071	-0.018	0.289	-0.014	0.091	0.023	-0.086	0.027	0.017	-0.009	0.009	-0.225	0.008	0.02	-0.052
PGLS (UniProt O95336)	-0.033	-0.027	0.067	-0.055	0.027	0.036	0.051	-0.114	0.039	0.006	0.177	0.09	0.061	0.231	0.016	0.017	0.019	0.03	-0.087	-0.163
PCIF1 (UniProt Q9H4Z3)	0.03	-0.012	0.088	0.023	0.005	0.029	-0.223	0.011	-0.001	-0.036	0.038	0.006	-0.024	0.051	0.02	0.017	0.02	0.04	0.01	-0.051
PRKRA (UniProt O75569)	-0.012	0.031	-0.042	-0.082	-0.052	0.041	0	-0.016	0.03	0.009	0.024	-0.254	0.028	0.02	-0.009	-0.001	0.146	-0.019	-0.004	-0.006
PFKFB2 (UniProt O60825)	-0.011	0.011	0.008	0.004	-0.025	0.015	-0.021	-0.029	0.012	0.002	0.017	-0.045	0.03	-0.02	-0.035	0.015	-0.124	0.014	0.006	0.014
PTMA (UniProt P06454)	0.022	-0.049	0.018	0.06	0.004	-0.031	0.569 (active)	-0.337 (active)	-0.061	0.04	0.194	0.09	-0.104	0.049	0.007	-0.003	-0.038	0.01	0.042	0.014
PRPF38A (UniProt Q8NAV1)	-0.021	-0.011	-0.037	-0.029	-0.031	-0.055	-0.465 (active)	0.046	0.004	0.191	-0.178	-0.068	-0.147	0.013	-0.004	0.115	-0.009	-0.044	0.013	-0.017
PLEKHA5 isoform 6 (UniProt Q9HAU0)	0.003	-0.003	0.043	-0.005	0.003	0.026	-0.117	-0.088	0.027	0.02	-0.11	-0.074	0.02	0.065	0.006	-0.016	0.054	0.035	-0.03	-0.039
PDF (UniProt Q9HBH1)	-0.012	0.03	0.028	-0.118	-0.004	0.01	-0.014	-0.181	0.032	-0.02	0.01	-0.065	0.083	0.059	0.011	0.028	-0.293 (active)	0.048	-0.181	-0.064
PLXNB2 (UniProt O15031)	0.011	-0.007	0.008	0.051	-0.021	-0.003	-0.043	-0.019	0.005	0.024	0	0.015	0.009	0.002	0.027	0.004	-0.107	0.017	0.054	0.016
PRKCSH isoform 2 (UniProt P14314)	0.007	-0.053	-0.159	0.03	-0.052	-0.101	-1.03 (active)	0.326	0.022	0.199	-0.124	0.002	-0.078	-0.011	-0.05	0.039	-0.013	-0.079	-0.042	0.092
PIP4K2B (UniProt P78356)	0.016	0.012	-0.045	0.21 (active)	0.092	0.038	0.048	0.065	-0.045	-0.009	0.223 (active)	0.008	-0.014	0.031	-0.065	0.062	-0.093	-0.036	-0.028	0.013
PKP3 isoform 2 (UniProt Q9Y446)	-0.087	0.05	-0.01	0.061	-0.005	0.05	0.027	-0.088	-0.037	0.001	-0.011	-0.126	0.067	0.035	0.017	0.098	0.095	0.019	0.031	-0.018
PPIL2 (UniProt Q13356)	0.012	0.015	0.035	-0.013	-0.06	0	-0.023	0.016	-0.032	0.024	-0.006	-0.1	-0.006	-0.024	0.056	-0.004	0.036	-0.018	0.027	0.005
